Results on eight molecules are retold here after PubChem BioAssay (NCATS).

Assay [1] deals with Lysosomal acid glucosylceramidase (Homo sapiens) (UniProt P04062). Description: Glucocerebrosidase-p2 (AID 348; in the data active = potency below about 10 µM; also: potency is read from the fitted curve at half-maximal effect). The conditions noted are these: purified GBA, blue fluorogenic substrate, 40 min. The method, boiled down:
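Compounds titrated from 0.6 nM upwards against 0.2 nM enzyme in pH 5.9 citric acid/KH2PO4, taurocholate, tween-20; blue fluorogenic substrate 80 uM, 40 min room temperature, stopped and read Ex 365/Em 440 for AC50.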

The target in assay [2] is Cytochrome P450 1A2 (Homo sapiens) (UniProt P05177). Description: p450-cyp1a2 (AID 410; calls by dose curve). The conditions noted are these: recombinant CYP1A2, luciferin-ME demethylation, luminescence; series mostly up to 11.4 µM. An outline of the steps: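 Human CYP1A2 (20nM) demethylated Luciferin-ME at its Km (100uM) in 100mM KPO4. After 10 min compound preincubation, NADPH regeneration ran the reaction 60 min at room temperature. Luciferin was read by luminescence, normalized to 57 uM furafylline.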
Sequence of Cytochrome P450 1A2 (Homo sapiens) (P05177 whole entry, looked up): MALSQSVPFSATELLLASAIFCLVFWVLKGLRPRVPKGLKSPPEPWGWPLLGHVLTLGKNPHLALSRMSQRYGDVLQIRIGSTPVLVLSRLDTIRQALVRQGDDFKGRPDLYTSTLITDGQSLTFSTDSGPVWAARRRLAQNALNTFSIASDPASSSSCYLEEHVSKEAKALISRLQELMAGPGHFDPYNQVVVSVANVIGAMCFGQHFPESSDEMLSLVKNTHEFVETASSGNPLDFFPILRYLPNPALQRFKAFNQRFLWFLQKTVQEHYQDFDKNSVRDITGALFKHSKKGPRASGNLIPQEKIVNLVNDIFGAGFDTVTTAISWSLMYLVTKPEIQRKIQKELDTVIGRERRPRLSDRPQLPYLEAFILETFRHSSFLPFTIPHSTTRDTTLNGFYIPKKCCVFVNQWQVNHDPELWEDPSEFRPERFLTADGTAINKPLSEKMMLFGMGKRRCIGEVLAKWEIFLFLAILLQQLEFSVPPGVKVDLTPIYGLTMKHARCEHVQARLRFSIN

Assay [3] can be described thus: NFAT Signaling Pathway (AID 444).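 Also: carbachol stimulus at about its EC50 of 1 µM final; % is scaled to controls: 0 for no effect and ±100 for the full control effect.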 The conditions noted are these: Jurkat NFAT-bla M1, carbachol, beta-lactamase ratio, 5 h; at 7.69 µM (top of the series) unless noted. An outline of the steps:
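Jurkat cells with NFAT-driven β-lactamase reporter and co-expressed M1 receptor, stimulated with carbachol (final 1 uM, ~EC50), compound titration, 5 h at 37 °C. CCF4 loaded 1 h at RT; 460/530 nm ratio gave %activity and AC50.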

A short description of assay [4]: Stat Signaling Pathway (AID 446).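 Also: ME-180 cervical cancer cells given 40 pM IL-6 alongside compound; SIE-controlled beta-lactamase reporter measured as 460/530 nm FRET emission ratio; % is scaled to controls: 0 for no effect and ±100 for the full control effect.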 The conditions noted are these: ME-180 SIE beta-lactamase reporter, IL-6 stimulated, 5 h; at 7.69 µM (top of the series) unless noted. The method, boiled down:
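ME-180 cells carrying a SIE-driven beta-lactamase reporter are stimulated with 40 pM IL-6 for 5 h at 37C in the presence of compound. The 460/530 nm FRET substrate ratio is read after 2.5 h at RT. Data are normalised to 300 pM IL-6 and to 125 nM JAK inhibitor controls.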

Assay [5] has as its target Glucocorticoid receptor (Homo sapiens) (UniProt P04150). Description: GR-GFP Redistribution (AID 450;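 active = compounds whose dose series gives a full or clear partial fitted curve of increased nuclear translocation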; also: potency is read from the fitted curve at half-maximal effect). The note with it: U2OS GR-GFP nuclear translocation, laser cytometry, 2 h.
The target is the same in assay [6]. Description: GR-EFC Redistribution (AID 451; calls by dose curve; also: potency is read from the fitted curve at half-maximal effect). The note with it: CHO-K1 GR-EFC translocation, beta-gal luminescence, 2 h. The method, boiled down:
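CHO-K1 cells expressing nuclear EA and GR-ED fragments of b-gal; compounds titrated up to 46 uM final, 2 h at 37 C. GR nuclear translocation read as complemented b-gal luminescence after 1 h RT detection.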

In assay [7] the target is Mitogen-activated protein kinase 10 (Mus musculus) (UniProt Q61831). Description: JNK3 AlphaScreen Assay (AID 530).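 Also: kinase came from lysate of stimulated human HepG2 cells; signal reports phosphorylation of biotinylated GST-cJun 1-79 at Ser73 with 10 µM ATP; % is scaled to controls: 0 for no effect and ±100 for the full control effect.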 The note with it: JNK3 lysate, c-Jun phosphorylation; series mostly up to 11.4 µM. The method, boiled down: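 qHTS format: compounds tested as titrations against IL-1beta/TNF-alpha-activated HepG2 lysate JNK3 with biotin-GST-cJun substrate and 10 uM ATP at room temperature. Loss of anti-phospho-cJun AlphaScreen signal indicates inhibition.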
For orientation: In Alpha technology, singlet oxygen from a donor bead excites a nearby acceptor bead.

Assay [8] addresses 3',5'-cyclic-AMP phosphodiesterase 4B (Homo sapiens) (UniProt Q07343). Description: qHTS Assay for Inhibitors of PDE-IV (AID 607; active = well fitted activation curve with a large enough effect in the main read-out, with a control signal flat, not every such curve was filed as active; also: % of control where 0% means no effect). The conditions noted are these: HEK293 ACTOne CNG channel cells, membrane potential fluorescence; series mostly up to 22.9 µM. The method, boiled down: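 HEK293 ACTOne cells with CNG channel (1000/well), endogenous PDE4; membrane potential dye, compounds up to 22.9 uM final. Fluorescence Ex 535/Em 590; RO 20-1724 (100 uM final) as reference.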
For orientation: In qHTS, concentration-response curves come from the screen itself.

The target in assay [9] is Cytochrome P450 2C9 (Homo sapiens) (UniProt P11712). Description: qHTS Assay for Inhibitors and Substrates of Cytochrome P450 2C9 (AID 883; active = well fitted curve in the direction sought with a large enough effect; an effect the other way counts as inactive or inconclusive; also: nearly all actives have a fitted effect of over 60% in size; also: potency is read from the fitted curve at half-maximal effect). The conditions noted are these: recombinant CYP2C9, luciferin-H luminescence, 60 min; series mostly up to 11.4 µM. An outline of the steps:
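Human CYP2C9 (10nM) with Luciferin-H at 100uM (its KM) in 25mM KPO4; compound preincubated 10 min at 37C, then NADPH regeneration for 60 min at 37C. Luciferin read by luminescence after detection reagent; normalized to 57uM sulphaphenazole as full inhibition.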

Assay [10] addresses Cytochrome P450 3A4 (Homo sapiens) (UniProt P08684). Description: qHTS Assay for Activators of Cytochrome P450 3A4 (AID 885; active = well fitted curve in the direction sought with a large enough effect; an effect the other way counts as inactive or inconclusive; also: nearly all actives have a fitted effect of over 65% in size). The conditions noted are these: recombinant CYP3A4, Luciferin-PPXE luminescence, 60 min; series mostly up to 11.4 µM. The method, boiled down: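 Human CYP3A4 (20 nM) with Luciferin-PPXE at 25 uM (its KM) in 200 mM KPO4; 10 min compound preincubation, then NADPH regeneration and 60 min reaction at RT. Luciferin read by luminescence; normalized to 57 uM ketoconazole full inhibition.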

The target of assay [11] is Cytochrome P450 2D6 (Homo sapiens) (UniProt P10635). Description: qHTS Assay for Inhibitors and Substrates of Cytochrome P450 2D6 (AID 891; active = well fitted curve in the direction sought with a large enough effect; an effect the other way counts as inactive or inconclusive; also: nearly all actives have a fitted effect of over 60% in size; also: potency is read from the fitted curve at half-maximal effect). The conditions noted are these: recombinant CYP2D6, luciferin-ME EGE luminescence; series mostly up to 11.4 µM. An outline of the steps: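 Human CYP2D6 (5 nM) with 30 uM Luciferin-ME EGE (at Km) in 100 mM KPO4, compound preincubated 10 min, then NADPH regeneration system for 60 min at room temperature. Luciferin read by luminescence; normalized to 1.43 uM quinidine.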
Sequence of Cytochrome P450 2D6 (Homo sapiens) (P10635 whole entry, looked up): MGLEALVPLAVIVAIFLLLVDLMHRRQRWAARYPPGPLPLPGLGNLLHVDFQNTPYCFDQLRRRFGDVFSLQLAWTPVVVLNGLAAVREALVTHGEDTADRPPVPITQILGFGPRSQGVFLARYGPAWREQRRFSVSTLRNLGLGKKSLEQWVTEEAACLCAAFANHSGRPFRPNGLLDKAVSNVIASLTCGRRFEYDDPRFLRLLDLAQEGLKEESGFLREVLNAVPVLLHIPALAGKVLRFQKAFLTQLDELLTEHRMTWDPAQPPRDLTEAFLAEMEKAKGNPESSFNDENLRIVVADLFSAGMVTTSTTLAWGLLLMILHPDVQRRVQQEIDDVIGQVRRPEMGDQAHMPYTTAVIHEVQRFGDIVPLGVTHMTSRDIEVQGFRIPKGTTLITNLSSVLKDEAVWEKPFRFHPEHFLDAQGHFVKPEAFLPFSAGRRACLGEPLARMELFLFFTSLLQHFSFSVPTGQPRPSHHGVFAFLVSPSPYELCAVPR

Assay [12] concerns the target Cytochrome P450 2C19 (Homo sapiens) (UniProt P33261). Description: qHTS Assay for Inhibitors and Substrates of Cytochrome P450 2C19 (AID 899; active = well fitted curve in the direction sought with a large enough effect; an effect the other way counts as inactive or inconclusive; also: nearly all actives have a fitted effect of over 60% in size; also: potency is read from the fitted curve at half-maximal effect). The conditions noted are these: recombinant CYP2C19, luciferin-H EGE luminescence; series mostly up to 11.4 µM. The method, boiled down:
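5 nM human CYP2C19 with 10uM Luciferin-H EGE (at KM) in 50mM KPO4, compound preincubated 10 min at 37C, then NADPH regeneration for 60 min at 37C. Luciferin read by luminescence after detection reagent; normalized to 57uM ketoconazole as full inhibition.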

A short description of assay [13]: AP1 Signaling Pathway (AID 357). Also: % is scaled to controls: 0 for no effect and ±100 for the full control effect. The note with it: ME-180 AP-1-bla reporter, EGF-induced, beta-lactamase ratio, 5 h; at 7.69 µM (top of the series) unless noted. The method, boiled down: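 Cells are seeded overnight, exposed to compound titrations and an EC50 level of EGF for 5 hours at 37 °C, then loaded with CCF4 dye for 2.5 hours. Beta-lactamase activity under the AP-1 element is read as a blue/green ratio.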

Assay [14] can be described thus: qHTS Assay for Identification of Small Molecule Agonists for Hypoxia Response Element Signaling Pathway (AID 914; active = well fitted activation curve with a large enough effect in the signal ratio, with a control signal flat, not every such curve was filed as active; the % refers to the signal ratio; also: % of control where 0% means no effect). The conditions noted are these: ME-180 (cervical carcinoma) HRE-bla reporter, beta-lactamase ratio, CoCl2, 17 h; activation: stronger effect = higher value. The method, boiled down:
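Reporter activity (beta-lactamase, CCF4 460nm/530nm ratio) in HRE-bla ME-180 cells is recorded after 17 h compound exposure with EC50 CoCl2 at 37 degrees Celsius. AC50 values come from titration data.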

Assay [15] concerns the target Cytochrome P450 3A4 (Homo sapiens) (UniProt P08684). Description: qHTS Assay for Inhibitors and Substrates of Cytochrome P450 3A4 (AID 884; active = well fitted curve in the direction sought with a large enough effect; an effect the other way counts as inactive or inconclusive; also: potency is read from the fitted curve at half-maximal effect; nearly all actives have a fitted effect of over 50% in size). The conditions noted are these: recombinant CYP3A4, Luciferin-PPXE luminescence; series mostly up to 57.1 µM. The method, boiled down: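 20 nM human CYP3A4 with 25 uM Luciferin-PPXE (at KM) in 200 mM KPO4, preincubated 10 min with compound; NADPH regeneration started a 60 min RT reaction. Luciferin detected by luminescence, normalized to 57 uM ketoconazole as full inhibition.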

Values without a mark were called inactive. Records with an inconclusive call do not appear. Active and inactive are the calls of the source. Unless noted, calls follow the shape of the dose curve; as a rule, active = well fitted curve in either direction with a large enough effect (not every such curve was filed as active); inconclusive = small, poorly fitted or top-dose-only effect, or another doubt; inactive = flat fitted curve, though single readings scatter.

Sequence of Lysosomal acid glucosylceramidase (Homo sapiens) (P04062 whole entry, looked up): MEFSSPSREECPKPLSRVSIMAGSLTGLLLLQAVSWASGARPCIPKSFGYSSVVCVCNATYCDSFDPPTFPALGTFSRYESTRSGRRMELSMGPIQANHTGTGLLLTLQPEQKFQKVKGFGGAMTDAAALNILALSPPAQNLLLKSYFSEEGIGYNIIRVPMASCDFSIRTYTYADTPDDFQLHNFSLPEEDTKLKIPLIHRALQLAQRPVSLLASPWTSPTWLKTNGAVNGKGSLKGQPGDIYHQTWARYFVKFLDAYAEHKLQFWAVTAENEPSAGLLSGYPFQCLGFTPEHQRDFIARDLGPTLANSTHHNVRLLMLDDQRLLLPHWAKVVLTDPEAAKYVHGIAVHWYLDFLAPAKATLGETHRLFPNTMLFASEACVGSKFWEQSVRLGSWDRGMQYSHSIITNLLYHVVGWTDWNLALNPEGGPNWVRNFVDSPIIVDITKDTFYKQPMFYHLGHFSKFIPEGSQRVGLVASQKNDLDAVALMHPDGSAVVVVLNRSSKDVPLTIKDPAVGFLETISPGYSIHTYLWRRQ
Sequence of Cytochrome P450 3A4 (Homo sapiens) (P08684 whole entry, looked up): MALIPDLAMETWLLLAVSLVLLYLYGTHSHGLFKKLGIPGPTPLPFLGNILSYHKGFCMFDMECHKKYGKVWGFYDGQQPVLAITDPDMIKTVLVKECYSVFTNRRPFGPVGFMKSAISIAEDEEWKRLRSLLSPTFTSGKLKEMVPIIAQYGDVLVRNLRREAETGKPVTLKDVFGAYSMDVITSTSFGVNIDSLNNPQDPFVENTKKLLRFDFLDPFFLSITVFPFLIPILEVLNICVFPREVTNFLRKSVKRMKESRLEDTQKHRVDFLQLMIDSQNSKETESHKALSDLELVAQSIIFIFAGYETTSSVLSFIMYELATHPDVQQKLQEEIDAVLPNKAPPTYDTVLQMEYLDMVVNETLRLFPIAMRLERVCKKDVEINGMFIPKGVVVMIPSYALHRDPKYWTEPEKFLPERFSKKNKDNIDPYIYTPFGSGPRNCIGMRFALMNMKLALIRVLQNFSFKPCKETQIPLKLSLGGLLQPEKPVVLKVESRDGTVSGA
Sequence of Glucocorticoid receptor (Homo sapiens) (P04150 whole entry, looked up): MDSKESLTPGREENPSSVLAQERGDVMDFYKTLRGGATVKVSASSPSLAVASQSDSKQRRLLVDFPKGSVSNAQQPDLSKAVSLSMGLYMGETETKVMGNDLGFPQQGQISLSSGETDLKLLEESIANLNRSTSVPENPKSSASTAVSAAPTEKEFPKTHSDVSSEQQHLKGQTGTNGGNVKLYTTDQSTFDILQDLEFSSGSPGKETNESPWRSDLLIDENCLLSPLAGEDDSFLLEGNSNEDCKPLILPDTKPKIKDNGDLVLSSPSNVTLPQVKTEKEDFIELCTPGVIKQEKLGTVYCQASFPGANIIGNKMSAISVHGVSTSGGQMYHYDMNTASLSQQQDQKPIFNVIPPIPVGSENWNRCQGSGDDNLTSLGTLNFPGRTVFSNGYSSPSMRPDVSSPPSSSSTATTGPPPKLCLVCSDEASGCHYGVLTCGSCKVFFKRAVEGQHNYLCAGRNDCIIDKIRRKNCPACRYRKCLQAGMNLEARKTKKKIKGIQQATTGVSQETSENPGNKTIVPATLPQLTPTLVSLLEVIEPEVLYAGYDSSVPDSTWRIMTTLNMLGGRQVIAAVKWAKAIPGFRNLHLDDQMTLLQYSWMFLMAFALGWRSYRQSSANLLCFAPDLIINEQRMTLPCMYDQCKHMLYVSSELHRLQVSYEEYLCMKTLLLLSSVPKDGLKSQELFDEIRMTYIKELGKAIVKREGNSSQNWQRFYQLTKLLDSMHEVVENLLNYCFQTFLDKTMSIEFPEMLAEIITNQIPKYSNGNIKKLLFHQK
Sequence of 3',5'-cyclic-AMP phosphodiesterase 4B (Homo sapiens) (Q07343 whole entry, looked up): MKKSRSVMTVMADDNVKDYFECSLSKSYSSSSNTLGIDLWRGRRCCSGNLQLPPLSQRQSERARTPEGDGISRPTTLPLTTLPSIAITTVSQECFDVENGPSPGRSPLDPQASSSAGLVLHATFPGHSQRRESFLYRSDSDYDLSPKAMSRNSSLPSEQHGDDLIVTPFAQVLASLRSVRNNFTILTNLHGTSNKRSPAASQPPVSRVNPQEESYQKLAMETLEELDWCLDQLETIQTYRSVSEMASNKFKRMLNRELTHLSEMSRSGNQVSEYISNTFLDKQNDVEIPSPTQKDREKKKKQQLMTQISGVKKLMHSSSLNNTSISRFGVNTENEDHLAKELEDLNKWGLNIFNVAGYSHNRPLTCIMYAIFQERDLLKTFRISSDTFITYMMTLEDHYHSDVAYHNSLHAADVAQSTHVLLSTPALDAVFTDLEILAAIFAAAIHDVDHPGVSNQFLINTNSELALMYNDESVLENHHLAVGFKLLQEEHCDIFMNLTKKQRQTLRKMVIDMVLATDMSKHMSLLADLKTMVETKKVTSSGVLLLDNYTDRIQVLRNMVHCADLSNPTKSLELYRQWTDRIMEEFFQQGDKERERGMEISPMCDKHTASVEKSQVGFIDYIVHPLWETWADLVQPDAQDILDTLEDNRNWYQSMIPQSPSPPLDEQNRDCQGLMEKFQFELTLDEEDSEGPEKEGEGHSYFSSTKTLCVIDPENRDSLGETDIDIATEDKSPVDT
Sequence of Cytochrome P450 2C19 (Homo sapiens) (P33261 whole entry, looked up): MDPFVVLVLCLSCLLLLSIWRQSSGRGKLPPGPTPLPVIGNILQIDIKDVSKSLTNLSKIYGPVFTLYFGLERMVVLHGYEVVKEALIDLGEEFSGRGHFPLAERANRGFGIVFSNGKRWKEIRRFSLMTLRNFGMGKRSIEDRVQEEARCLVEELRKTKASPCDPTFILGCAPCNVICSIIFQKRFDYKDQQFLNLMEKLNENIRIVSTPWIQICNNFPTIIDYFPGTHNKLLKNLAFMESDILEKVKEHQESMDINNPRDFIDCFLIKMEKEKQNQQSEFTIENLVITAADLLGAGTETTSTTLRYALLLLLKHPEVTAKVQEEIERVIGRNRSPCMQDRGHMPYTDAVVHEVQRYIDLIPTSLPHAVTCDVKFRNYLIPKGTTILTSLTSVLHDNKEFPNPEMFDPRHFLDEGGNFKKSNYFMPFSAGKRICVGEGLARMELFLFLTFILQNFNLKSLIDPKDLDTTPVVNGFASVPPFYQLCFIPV
Sequence of Cytochrome P450 2C9 (Homo sapiens) (P11712 whole entry, looked up): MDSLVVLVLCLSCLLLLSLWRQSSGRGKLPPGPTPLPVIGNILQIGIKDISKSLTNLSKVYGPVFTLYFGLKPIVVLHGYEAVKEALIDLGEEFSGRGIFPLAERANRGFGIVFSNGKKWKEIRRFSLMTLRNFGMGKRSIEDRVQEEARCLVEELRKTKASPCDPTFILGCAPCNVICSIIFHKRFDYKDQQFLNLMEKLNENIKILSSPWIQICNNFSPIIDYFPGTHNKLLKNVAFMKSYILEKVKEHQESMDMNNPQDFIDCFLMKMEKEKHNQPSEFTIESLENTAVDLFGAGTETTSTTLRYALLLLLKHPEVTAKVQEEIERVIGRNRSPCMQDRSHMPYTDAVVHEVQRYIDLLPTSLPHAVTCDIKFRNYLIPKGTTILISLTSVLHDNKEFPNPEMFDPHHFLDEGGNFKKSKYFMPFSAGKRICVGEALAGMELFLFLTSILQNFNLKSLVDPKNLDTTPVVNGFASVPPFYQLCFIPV

For the molecule `CC(CCC(=O)O)(c1ccc(O)cc1)c1ccc(O)cc1`, the Potency in assay [1] was > 11.4 µM; in [5], > 46 µM; in assay [6], > 9.22 µM. Also, the Potency result in assay [2], in assay [7], in [8], in assay [9], in assay [10] and in [11] was “inactive” in each case. For the same molecule, the Potency result in [12] was “inactive”. Further, in assay [3], the activity change, negative = inhibition is 6.62%. In addition, in [4], the activity, negative = inhibition was -4.62%.

Consider `NC(CSS(=O)(=O)O)=N[C@@H]1C[C@H]2CC[C@@H]1C2`, for which the Potency was > 11.4 µM in [1], > 46 µM in assay [5] and > 9.22 µM in assay [6]. In assay [13], the activity change, negative = inhibition is 16.8%. The activity, negative = inhibition in assay [4] was -5.27%. Further, the Potency result in [7], in assay [8] and in [12] was “inactive” in each case.

On to `O[C@@H](c1cc(-c2ccc(Cl)cc2)nc2ccccc12)[C@@H]1CCCCN1`, for which the figures for the Potency in assay [1], in [6] and in [11] were > 11.4 µM, > 9.22 µM and 0.631 µM (active), respectively. Also, the activity change, negative = inhibition in assay [13] was -7.25%. Moreover, the activity, negative = inhibition in assay [4] was -6.67%. Besides, the Potency result in assay [7] and in [8] was “inactive” throughout.

With `O=C(CCN1CCCCC1)c1csc2ccccc12`, the Potency in assay [1] is > 11.4 µM; in assay [5], > 46 µM; in assay [6], > 9.22 µM. Also, the activity change, negative = inhibition in assay [13] was -4.73%. Further, in [4], the activity, negative = inhibition is -9.72%. The Potency entry in assay [7] and in [8] was “inactive” throughout. Also, the activation in assay [14] was -7.69%.

Take `O=C(c1ccc([N+](=O)[O-])cc1)[C@@H](Br)[C@@H](Br)c1ccnc2ccccc12`: the Potency is > 11.4 µM in assay [1], > 46 µM in assay [5], 3.16 µM (active) in assay [9] and 1.26 µM (active) in assay [12]. For the same molecule, in assay [13], the activity change, negative = inhibition was -11.4%. The Potency entry in assay [7], in assay [8] and in assay [10] was “inactive” throughout.

Consider `Fc1cccc(Cl)c1/C=N\N=C1c2ccccc2-c2ccccc21`, for which the values for the Potency in [1] and in [5] were > 11.4 µM and > 46 µM, respectively. In addition, in assay [13], the activity change, negative = inhibition is 13.6%. Further, the activity, negative = inhibition in assay [4] was 6.95%. The Potency result in assay [7] and in [8] was “inactive” in each case.

In the case of `O=c1cnc2cnc(N3CCNCC3)nc2n1CCc1ccccc1`, the Potency in [1] is > 11.4 µM; in [5], > 9.22 µM; in [6], > 46 µM. The activity change, negative = inhibition in assay [13] is -5.27%. The activity, negative = inhibition in assay [4] is -12.8%. The Potency result in assay [7], in [8] and in assay [10] was “inactive” throughout.

Consider `CN(C)Cc1cc(C(F)(F)F)ccc1C(O)(c1ccccc1)c1ccccc1`, for which the Potency is > 11.4 µM in [1], > 46 µM in assay [5], > 9.22 µM in assay [6] and 0.794 µM (active) in assay [15]. In addition, the activity change, negative = inhibition in [13] is 19.8%. Besides, the activity, negative = inhibition in [4] was 9.65%. Moreover, the Potency entry in assay [7], in assay [8] and in assay [10] was “inactive” in each case. The activation in assay [14] is 25.7%.
